The nature of assay [1]: sensitizers of A549 cells to miR-34 induction, primary screen, imaging, A549 dox-inducible miR-34, nuclei and caspase counts (AID 1347080;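 active means compounds whose cell count with miR-34 switched on is under 0.7 times the count with it off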). The following applies: A549 miR-34 inducible, Hoechst nuclei count, 48 h.
In assay [2] the target is NAD(+) hydrolase SARM1 (Homo sapiens) (UniProt Q6SZW1). Put plainly: SARM1 TIR NADase inhibitors, cell lysate, NAD-Glo luminescence (AID 1508614;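 active means compound whose remaining NAD level is above about 45 nM, limit read from the data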). The note with it: SAM-TIR HEK293T lysate NADase, at 1 µM, stronger effect = higher value.
Assay [3] deals with Mitogen-activated protein kinase 7 (Homo sapiens) (UniProt Q13164). Put plainly: ERK5 transactivation activators in reporter cells, primary screen, cell-based, HTS (AID 1508626;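 active means luciferase signal above three times the same-plate solvent-only control wells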;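 further: luciferase driven by Gal4-ERK5 fusion binding five Gal4 sites before minimal TATA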). The following applies: HeLa Gal4-ERK5 transactivation, 18 h, at 5 µM, stronger effect = higher value.
Assay [4] is described as follows: viability rescue of complex I mutant cybrids, primary screen, cell-based, galactose medium, ATP luminescence (AID 1645843).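 Further: positive z means more ATP and so rescue of galactose-driven cybrid death.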 The note with it: complex I mutant cybrid cells, 72 h, stronger effect = higher value.
Assay [5] can be described thus: phospholipid biosynthesis inhibitors in animal cells, primary screen, cell-based, LOPAC library, screen 4 (AID 1347384; call rule not given here). The following applies: phospholipid biosynthesis inhibition screen, at 10 µM.
The nature of assay [6]: survival rescue of mitochondrial mutant cells in low glucose, primary screen, MELAS cybrids, Rieske KO mouse fibroblasts, CellTiter-Glo (AID 1508586;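 active means mean z-score across replicates of 1.96 or higher in either the MELAS or the Rieske mutant cell line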;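 further: z relative to plate mean and SD of compound and empty wells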). A general note: Cellular ATP, detected with luciferase, serves as a proxy for viable cell number.
Assay [7] in a line: inhibitors of Cryptococcus chitosan production, flow cytometry, Cibacron Brilliant Red staining (AID 1347148; call rule not given here;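 further: compound exposure lasted three days at 37 degrees C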). The following applies: Cryptococcus neoformans chitosan, stronger effect = lower value; at 10 µM unless noted. Background: In flow cytometry, cells or beads pass a laser one at a time.
[8] abbreviates: stronger effect = lower value, cell number ratio, induced over uninduced.
[9] abbreviates: measured here: relative caspase fold change +Dox/-Dox.
The mark [10] stands for this setting: measured here: total cells with miR-34 induction, stronger effect = lower value.
Setting [11] is: measured here: total cells without miR-34 induction.
Where [12] appears, read: MELAS cybrid survival, CellTiter-Glo 48 h, stronger effect = higher value.
Where [13] appears, read: Rieske KO mouse fibroblast survival, CellTiter-Glo 72 h.

Data on 18 compounds can be found in PubChem BioAssay.

Several values for one entry are separate records, joined by “and”; a condition that tells them apart may be missing. Equal values may be shown once. Activity calls are given as the source filed them.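 How the source made its calls, unless noted: active means z-score of at least 1.8 in each of two replicates, scored against plate mean and spread of sample wells; inactive means the rest.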 Starred links: 1 amine or outer side, 2 acyl side, 3 side chain; linkers in the order of their positions; H or OH if unused. Positions of bridges follow the written chain, without caps; N, C: chain ends. Non-standard residues stand in square brackets, D forms with d. Residues, ends and D or L forms follow the SMILES beside them. Chains are numbered I, II in the order given. Actinocin(9to1) = Cc1c2oc3c(C)ccc(C(=O)[*:1])c3nc-2c(C(=O)[*:2])c(N)c1=O; NMeV = CN[C@H](C(=O)O)C(C)C; Sar = CNCC(=O)O

NAD(+) hydrolase SARM1 (Homo sapiens), sequence (Q6SZW1 whole entry, looked up, the tested form may be a part): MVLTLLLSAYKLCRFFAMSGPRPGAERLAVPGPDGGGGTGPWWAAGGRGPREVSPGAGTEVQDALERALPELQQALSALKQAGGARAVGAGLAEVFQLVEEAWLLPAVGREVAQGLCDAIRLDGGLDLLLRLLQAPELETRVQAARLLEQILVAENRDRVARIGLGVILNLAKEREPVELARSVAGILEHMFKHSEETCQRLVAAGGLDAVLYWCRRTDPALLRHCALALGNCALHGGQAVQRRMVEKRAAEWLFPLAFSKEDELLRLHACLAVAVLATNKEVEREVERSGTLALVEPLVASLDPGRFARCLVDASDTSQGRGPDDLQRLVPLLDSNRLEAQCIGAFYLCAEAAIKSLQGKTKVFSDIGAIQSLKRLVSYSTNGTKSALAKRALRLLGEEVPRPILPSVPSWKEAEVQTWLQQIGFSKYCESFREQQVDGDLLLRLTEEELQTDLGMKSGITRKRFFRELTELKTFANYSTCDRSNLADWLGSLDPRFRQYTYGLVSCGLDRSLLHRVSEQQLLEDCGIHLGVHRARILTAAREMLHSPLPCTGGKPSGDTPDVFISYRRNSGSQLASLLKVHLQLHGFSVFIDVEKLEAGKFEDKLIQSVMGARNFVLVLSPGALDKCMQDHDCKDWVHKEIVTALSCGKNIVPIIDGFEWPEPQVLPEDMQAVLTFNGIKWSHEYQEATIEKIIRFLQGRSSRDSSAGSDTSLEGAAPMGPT
Mitogen-activated protein kinase 7 (Homo sapiens), sequence (Q13164 whole entry, looked up, the tested form may be a part): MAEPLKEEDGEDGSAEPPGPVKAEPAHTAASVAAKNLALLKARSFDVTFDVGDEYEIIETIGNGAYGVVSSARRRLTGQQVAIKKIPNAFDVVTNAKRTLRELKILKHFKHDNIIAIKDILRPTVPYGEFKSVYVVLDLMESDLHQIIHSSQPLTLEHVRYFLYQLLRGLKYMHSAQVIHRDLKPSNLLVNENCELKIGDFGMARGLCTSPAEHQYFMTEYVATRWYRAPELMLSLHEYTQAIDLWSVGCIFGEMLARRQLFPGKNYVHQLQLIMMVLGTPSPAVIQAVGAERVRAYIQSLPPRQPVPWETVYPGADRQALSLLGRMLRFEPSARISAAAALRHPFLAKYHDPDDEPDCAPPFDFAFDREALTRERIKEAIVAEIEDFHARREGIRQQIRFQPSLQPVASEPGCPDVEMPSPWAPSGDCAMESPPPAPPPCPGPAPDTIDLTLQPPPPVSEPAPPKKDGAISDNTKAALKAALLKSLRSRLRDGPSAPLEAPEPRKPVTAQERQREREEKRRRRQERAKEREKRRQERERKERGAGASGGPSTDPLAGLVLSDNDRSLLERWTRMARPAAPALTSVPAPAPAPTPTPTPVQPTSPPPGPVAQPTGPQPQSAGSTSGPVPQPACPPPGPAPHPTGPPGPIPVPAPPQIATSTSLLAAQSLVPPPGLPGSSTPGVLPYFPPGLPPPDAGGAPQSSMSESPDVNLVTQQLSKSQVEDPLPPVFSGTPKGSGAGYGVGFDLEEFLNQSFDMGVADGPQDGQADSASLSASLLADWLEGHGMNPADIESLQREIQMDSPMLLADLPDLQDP

In the case of `C=CCc1ccc(O)c(OC)c1`, the fold change is 0.949 (inactive) in assay [1] (setting [8]) and 0.583 in assay [1] (setting [9]). The cell count in assay [1] (setting [10]) came to 11000; in assay [1] (setting [11]), 11600. Moreover, the remaining NAD in assay [2] was 10 nM (inactive). In assay [3], the luciferase signal is 12 AU (inactive).
With `O=C(c1ccc(F)cc1)C1CCN(CCn2c(=S)[nH]c3ccccc3c2=O)CC1`, the fold change in assay [1] (setting [8]) was 0.921 (inactive) and 0.889 (inactive); in assay [1] (setting [9]) it was 1.65 and 1.01. Also, the cell count was 8480 and 7360 in assay [1] (setting [10]); 9210 and 8290 in assay [1] (setting [11]). The z-score in assay [4] was -0.715 (inactive) and -0.61 (inactive).
For `Nc1c2c(nc3c1CCC3)CCCC2`, the fold change is 1.06 (inactive) in assay [1] (setting [8]) and 2.56 in assay [1] (setting [9]). Also, the values for the cell count in assay [1] (setting [10]) and in assay [1] (setting [11]) were 10500 and 9920, respectively. Further, in assay [4], the z-score was -0.465 (inactive).
Turning to `O=C(NCCN1CCOCC1)c1ccc(Cl)cc1`, the cell count in assay [1] (setting [11]) is 10300 and 10900 and 9280. For the same compound, the result in assay [5] was inactive. The z-score in assay [6] (setting [12]) was 0.188 (inactive) and 0.694 (inactive); in assay [6] (setting [13]), 0.0884 and 0.188; in assay [4], 0.645 (inactive) and 0.32 (inactive).
As for `CC(=O)OCC(COC(C)=O)OC(C)=O`, the fold change in assay [1] (setting [8]) was 0.85 (inactive); in assay [1] (setting [9]), 3.03. Moreover, the figures for the cell count in assay [1] (setting [10]) and in assay [1] (setting [11]) were 10700 and 12600, respectively. Besides, the remaining NAD in assay [2] was 10 nM (inactive). Besides, the luciferase signal in assay [3] was 8 AU (inactive).
As to `Cc1c2oc3c(C)ccc(C(=O)N[C@@H]4C(=O)N[C@H](C(C)C)C(=O)N5CCC[C@H]5C(=O)N(C)CC(=O)N(C)[C@@H](C(C)C)C(=O)O[C@@H]4C)c3nc-2c(C(=O)N[C@@H]2C(=O)N[C@H](C(C)C)C(=O)N3CCC[C@H]3C(=O)N(C)CC(=O)N(C)[C@@H](C(C)C)C(=O)O[C@@H]2C)c(N)c1=O` (I: T[dV]P[Sar][NMeV] / II: T[dV]P[Sar][NMeV]; ester I:1-I:C, II:1-II:C; linker I:N-II:N via Actinocin(9to1)), the fold fluorescence in assay [7] was 23.3 [at 107.6 µM] (inactive). In addition, the remaining NAD in assay [2] was 10 nM (inactive). Further, the luciferase signal in assay [3] was 16 AU (inactive).
With `CC[N+](C)(CC)CCOC(=O)C(O)(c1ccccc1)C1CCCCC1` (stereo unspecified), the fold change in assay [1] (setting [8]) was 0.958 (inactive); in assay [1] (setting [9]), 1.3. Besides, the cell count stood at 8830 in assay [1] (setting [10]) and 9210 in assay [1] (setting [11]). The remaining NAD in assay [2] is 10 nM (inactive). Besides, the z-score in assay [4] is 0.47 (inactive).
As for `OCc1cccnc1`, the fold change in assay [1] (setting [8]) was 0.908 (inactive); in assay [1] (setting [9]) it was 1.47. Further, the values for the cell count in assay [1] (setting [10]) and in assay [1] (setting [11]) were 8900 and 9800, respectively. Further, the remaining NAD in assay [2] is 10 nM (inactive). In addition, the z-score in assay [4] was 0.275 (inactive).
For `CCCOc1ccccc1-c1nc2n[nH]nc2c(=O)[nH]1`, in assay [7], the fold fluorescence is 6.79 [at 184.3 µM] (inactive). The call in assay [5] was inactive. The z-score in assay [6] (setting [12]) was 0.137 (inactive) and -0.665 (inactive); in assay [6] (setting [13]) it was -0.13 and -0.629; in assay [4], 0.78 (inactive) and -0.305 (inactive) and 1.09 (inactive). In assay [2], the remaining NAD is 10 nM (inactive).
`C=C[C@@]1(C)CC(=O)[C@]2(O)[C@@]3(C)[C@@H](O)CCC(C)(C)[C@@H]3[C@H](O)[C@H](OC(C)=O)[C@@]2(C)O1`: the fold change is 0.943 (inactive) in assay [1] (setting [8]) and 1.09 in assay [1] (setting [9]). The cell count worked out at 9780 in assay [1] (setting [10]) and 10400 in assay [1] (setting [11]). The remaining NAD in assay [2] was 10 nM (inactive). Besides, the luciferase signal in assay [3] is 44 AU (inactive). Further, in assay [4], the z-score is -0.315 (inactive).
With `Cc1cc(C)cc(OCC2CNC(=O)O2)c1` (stereo unspecified), the fold change in assay [1] (setting [8]) was 0.878 (inactive); in assay [1] (setting [9]), 2.33. The values for the cell count in assay [1] (setting [10]) and in assay [1] (setting [11]) were 10800 and 12400, respectively. The remaining NAD in assay [2] was 10 nM (inactive). The luciferase signal in assay [3] is 72 AU (inactive).
Take `O=C1CC2(CCCC2)CC(=O)N1CCNCC1COc2ccccc2O1` (stereo unspecified): the fold change in assay [1] (setting [8]) was 0.839 (inactive) and 0.901 (inactive); in assay [1] (setting [9]), 1.72 and 0.868. For the same compound, the cell count was 8960 and 8470 in assay [1] (setting [10]); 10700 and 9400 in assay [1] (setting [11]). In assay [4], the z-score is 0.655 (inactive) and -0.78 (inactive).
Take `Cc1cc(O)cc(C)c1Cl`: the fold change in assay [1] (setting [8]) is 0.933 (inactive); in assay [1] (setting [9]), 1.14. The cell count was 10100 in assay [1] (setting [10]) and 10800 in assay [1] (setting [11]). In addition, the remaining NAD in assay [2] was 10 nM (inactive). The luciferase signal in assay [3] was 32 AU (inactive).
Regarding `Nc1ccc(C(=O)O)c(O)c1`, the cell count in assay [1] (setting [11]) is 10200 and 11500 and 13800. Moreover, the z-score is -0.177 (inactive) and -0.201 (inactive) and 0.567 (inactive) in assay [6] (setting [12]); -0.173 and -0.712 and -0.26 in assay [6] (setting [13]); 0.45 (inactive) in assay [4]. The remaining NAD in assay [2] is 10 nM (inactive). Also, the luciferase signal in assay [3] was 44 AU (inactive).
As to `O=C(O)c1ccccc1Nc1cccc(C(F)(F)F)c1`, the fold fluorescence in assay [7] is 5.28 [at 177.8 µM] (inactive). For the same compound, the z-score in assay [6] (setting [12]) was -0.231 (inactive) and 0.292 (inactive) and -0.218 (inactive); in assay [6] (setting [13]), -0.153 and 0.0506 and 0.216; in assay [4], 0.44 (inactive). The remaining NAD in assay [2] is 10 nM (inactive). Further, the luciferase signal in assay [3] is 56 AU (inactive).
On to `CCN(CC)C(=O)c1cccc(C)c1`, for which the fold change was 0.989 (inactive) in assay [1] (setting [8]) and 1.76 in assay [1] (setting [9]). In addition, the cell count in assay [1] (setting [10]) was determined as 11700; in assay [1] (setting [11]) it was 11800. Besides, the remaining NAD in assay [2] was 10 nM (inactive). The luciferase signal in assay [3] was 68 AU (inactive).
Turning to `Nc1ccc(C(=O)O)cc1`, the values for the fold change in assay [1] (setting [8]) and in assay [1] (setting [9]) were 0.846 (inactive) and 0.809, respectively. The cell count is 10600 in assay [1] (setting [10]) and 12500 in assay [1] (setting [11]). For the same compound, in assay [2], the remaining NAD is 10 nM (inactive). Further, in assay [3], the luciferase signal is 40 AU (inactive).
As to `CNCCCCOc1ccccc1Cc1ccccc1`, the fold change in assay [1] (setting [8]) was 0.954 (inactive) and 0.995 (inactive); in assay [1] (setting [9]), 1.55 and 0.924. In addition, the cell count in assay [1] (setting [10]) is 7470 and 8010; in assay [1] (setting [11]), 7840 and 8050. In addition, in assay [4], the z-score was -1.31 (inactive) and -0.275 (inactive).
